Measurements reported in PubChem BioAssay (EPA / NIEHS).
Active and inactive are the calls of the source. Rule for the calls: active = hit-call score of the fitted dose curve at least 0.9, where 1 is the maximum; inactive = score below 0.9.

Legend:
Details in all cases: mRNA level, 48 h; actives raise or lower the signal
CYP2C9 (gene 1559) = assay: LTEA_HepaRG_CYP2C9: Life Technologies and Expression Analysis (LTEA) Assay for CYP2C9 using HepaRG (AID 2283484)
Procedure, shortened: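 Differentiated human HepaRG cells in serum-free induction medium were exposed 48 h to chemicals in 8-point half-log series from 100 uM (0.5% DMSO), in duplicate. CYP2C9 mRNA was measured by qRT-PCR, normalized to ACTB/GAPDH/POLR2A, with bidirectional fitting versus DMSO.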

CYP2E1 (gene 1571) = assay: LTEA_HepaRG_CYP2E1: Life Technologies and Expression Analysis (LTEA) Assay for CYP2E1 using HepaRG (AID 2283485)
Procedure, shortened: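 Human liver line HepaRG, plated 48 h, then serum-free induction medium + chemical x 48 h; 8-pt CRC from 100 uM, half-log, 0.5% DMSO, n=2. Readout: CYP2E1 mRNA qRT-PCR vs ACTB/GAPDH/POLR2A; bidirectional fit vs DMSO.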

CYP4A11 (gene 1579) = assay: LTEA_HepaRG_CYP4A11: Life Technologies and Expression Analysis (LTEA) Assay for CYP4A11 using HepaRG (AID 2283486)
Procedure, shortened: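 Human hepatic HepaRG cultures receive duplicate 48 h exposures across a concentration-response series topping at 100 uM. Expression changes in CYP4A11 are measured by qRT-PCR relative to DMSO controls.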

[1] = read-out: Cytochrome P450 3A4 (Homo sapiens) (UniProt P08684); assay: LTEA_HepaRG_CYP3A4: Life Technologies and Expression Analysis (LTEA) Assay for CYP3A4 using HepaRG (AID 2283487)
Procedure, shortened: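 HepaRG, 48 h exposure, 8-pt CRC from 100 uM (half-log), 0.5% DMSO, duplicates; serum-free induction medium. Readout: CYP3A4 mRNA, qRT-PCR, ACTB/GAPDH/POLR2A normalization. Bidirectional fit vs DMSO.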

[2] = read-out: DNA damage-inducible transcript 3 (DDIT3), DDIT3 (gene 1649); assay: LTEA_HepaRG_DDIT3: Life Technologies and Expression Analysis (LTEA) Assay for DNA damage-inducible transcript 3 (DDIT3) using HepaRG (AID 2283488)
Procedure, shortened: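 HepaRG plated 48 h, switched to serum-free induction medium, dosed 48 h (100 uM top, half-log, 8 pts, 0.5% DMSO, n=2); RNA isolated; DDIT3 by qRT-PCR; bidirectional curve fit vs DMSO.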

[3] = read-out: Pro-epidermal growth factor (Homo sapiens) (UniProt P01133); assay: LTEA_HepaRG_EGF: Life Technologies and Expression Analysis (LTEA) Assay for Epidermal growth factor (EGF) using HepaRG (AID 2283489)
Procedure, shortened: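 Concentration-response mRNA assay: HepaRG cells dosed 48 h (max 100 uM, 0.5% DMSO), EGF measured by qRT-PCR and normalized to ACTB/GAPDH/POLR2A.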

[4] = read-out: Early growth response protein 1 (EGR1) transcription factor, EGR1 (gene 1958); assay: LTEA_HepaRG_EGR1: Life Technologies and Expression Analysis (LTEA) Assay for Early growth response protein 1 (EGR1) transcription factor using HepaRG (AID 2283490)
Procedure, shortened: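 Differentiated HepaRG cells in serum-free induction medium exposed 48 hours, duplicate, to 8 half-log concentrations up to 100 uM in 0.5% DMSO. EGR1 mRNA measured by TaqMan qRT-PCR, normalized to ACTB, GAPDH, POLR2A; bidirectional fit versus DMSO.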

[5] = read-out: Ezrin (EZR), EZR (gene 7430); assay: LTEA_HepaRG_EZR: Life Technologies and Expression Analysis (LTEA) Assay for Ezrin (EZR) using HepaRG (AID 2283491)
Procedure, shortened: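 Read-out is EZR transcript level by qRT-PCR, normalized to three housekeeping genes and fitted bidirectionally against the DMSO control. Human HepaRG cells received test chemicals for 48 h at eight half-log concentrations up to 100 uM in 0.5% DMSO.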

[6] = read-out: Cytochrome P450 3A7 (Homo sapiens) (UniProt P24462); assay: LTEA_HepaRG_CYP3A7: Life Technologies and Expression Analysis (LTEA) Assay for CYP3A7 using HepaRG (AID 2283492)
Procedure, shortened: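 qRT-PCR of CYP3A7 in HepaRG lysates after 48 h treatment; concentration-response (8 points, max 100 uM) analysed bidirectionally relative to 0.5% DMSO controls.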

CYP3A5 (gene 1577) = assay: LTEA_HepaRG_CYP3A5: Life Technologies and Expression Analysis (LTEA) Assay for CYP3A5 using HepaRG (AID 2283493)
Procedure, shortened: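 HepaRG plated 48 h, switched to serum-free induction medium, chemicals added 48 h (max 100 uM, half-log, 0.5% DMSO). RNA isolated; CYP3A5 by TaqMan qRT-PCR. Gain/loss vs DMSO.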

[7] = read-out: Fatty Acid-Binding Protein 1 (FABP1), FABP1 (gene 2168); assay: LTEA_HepaRG_FABP1: Life Technologies and Expression Analysis (LTEA) Assay for Fatty Acid-Binding Protein 1 (FABP1) using HepaRG (AID 2283494)
Procedure, shortened: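 Differentiated human HepaRG cells exposed 48 h in serum-free induction medium to eight half-log concentrations up to 100 uM (0.5% DMSO), duplicate. FABP1 mRNA by qRT-PCR, normalised to ACTB, GAPDH, POLR2A; bidirectional fitting against DMSO.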

[8] = read-out: Cytochrome P450 4A22 (Homo sapiens) (UniProt Q5TCH4); assay: LTEA_HepaRG_CYP4A22: Life Technologies and Expression Analysis (LTEA) Assay for Cytochrome P450 4A22 (CYP4A22) using HepaRG (AID 2283495)
Procedure, shortened: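 Concentration-response (8 points, max 100 uM, 0.5% DMSO) in human HepaRG liver cells after 48 h exposure. CYP4A22 mRNA by TaqMan qRT-PCR with housekeeping-gene normalization.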

[9] = read-out: Glutathione S-Transferase (GSTA2), GSTA2 (gene 2939); assay: LTEA_HepaRG_GSTA2: Life Technologies and Expression Analysis (LTEA) Assay for Glutathione S-Transferase (GSTA2) using HepaRG (AID 2283497)
Procedure, shortened: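 Differentiated human HepaRG cells were exposed in duplicate for 48 h in serum-free induction medium, 8 points from 100 uM top in half-log steps, 0.5% DMSO. GSTA2 mRNA was measured by TaqMan qRT-PCR, normalized to ACTB, GAPDH and POLR2A; bidirectional fit versus DMSO.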

[10] = read-out: Glutamate-cysteine ligase catalytic (GCLC), GCLC (gene 2729); assay: LTEA_HepaRG_GCLC: Life Technologies and Expression Analysis (LTEA) Assay for Glutamate-cysteine ligase catalytic (GCLC) using HepaRG (AID 2283498)
Procedure, shortened: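 Differentiated HepaRG cells exposed 48 h in serum-free induction medium, eight-point half-log series topping at 100 uM in 0.5% DMSO, duplicates. GCLC mRNA by qRT-PCR normalized to ACTB, GAPDH and POLR2A, fitted bidirectionally versus DMSO.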

[11] = read-out: growth arrest and DNA damage 45 (GADD45G), GADD45G (gene 10912); assay: LTEA_HepaRG_GADD45G: Life Technologies and Expression Analysis (LTEA) Assay for growth arrest and DNA damage 45 (GADD45G) using HepaRG (AID 2283499)
Procedure, shortened: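 Concentration-response in HepaRG: 48 h dosing, 0.5% DMSO, highest level 100 uM. GADD45G expression by qRT-PCR, normalised to endogenous controls; bidirectional fit to DMSO.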

[12] = read-out: Glutamate-cysteine ligase regulatory (GCLM), GCLM (gene 2730); assay: LTEA_HepaRG_GCLM: Life Technologies and Expression Analysis (LTEA) Assay for Glutamate-cysteine ligase regulatory (GCLM) using HepaRG (AID 2283500)
Procedure, shortened: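 Cells were plated, cultured 48 h, switched to serum-free induction medium, then dosed in duplicate for 48 h at eight half-log concentrations up to 100 uM. RNA was then profiled by qRT-PCR; gain or loss versus DMSO was fitted.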

[13] = read-out: Glutathione S-transferase M3 (GSTM3), GSTM3 (gene 2947); assay: LTEA_HepaRG_GSTM3: Life Technologies and Expression Analysis (LTEA) Assay for Glutathione S-transferase M3 (GSTM3) using HepaRG (AID 2283501)
Procedure, shortened: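 Expression of GSTM3 is determined by qRT-PCR in human liver HepaRG cells treated 48 h with an 8-point half-log range from 100 uM in 0.5% DMSO.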

[14] = read-out: Heat shock 70 kDa protein 1 (HSPA1A), gene 3303; assay: LTEA_HepaRG_HSPA1A: Life Technologies and Expression Analysis (LTEA) Assay for Heat shock 70 kDa protein 1 (HSPA1A) using HepaRG (AID 2283502)
Procedure, shortened: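 Readout is HSPA1A transcript level by microfluidic qRT-PCR, normalized to three housekeeping genes and analysed for gain or loss of signal relative to 0.5% DMSO. Human HepaRG cultures received test chemicals for 48 h at up to 100 uM.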

[15] = read-out: Hypoxia-inducible factor 1-alpha (Homo sapiens) (UniProt Q16665); assay: LTEA_HepaRG_HIF1A: Life Technologies and Expression Analysis (LTEA) Assay for Hypoxia-inducible factor 1 (HIF1A) Trancription factor using HepaRG (AID 2283503)
Procedure, shortened: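 Differentiated HepaRG cells in serum-free induction medium exposed 48 h, in duplicate, to 8-point half-log series from 100 uM in 0.5% DMSO. HIF1A mRNA measured by TaqMan qRT-PCR, normalized to ACTB/GAPDH/POLR2A, fitted bidirectionally versus DMSO.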

[16] = read-out: Cytochrome P450 7A1 (Homo sapiens) (UniProt P22680); assay: LTEA_HepaRG_CYP7A1: Life Technologies and Expression Analysis (LTEA) Assay for Cytochrome P450 7A1 (CYP7A1) using HepaRG (AID 2283496)
Procedure, shortened: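 HepaRG cells plated 48 h, then switched to serum-free induction medium and exposed in duplicate for 48 h to 8-point half-log series from 100 uM in 0.5% DMSO. CYP7A1 mRNA by qRT-PCR (TaqMan), normalized to ACTB/GAPDH/POLR2A; bidirectional fit versus DMSO.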

Measured: AC50

Chain of Hypoxia-inducible factor 1-alpha (Homo sapiens) (Q16665 whole entry, looked up): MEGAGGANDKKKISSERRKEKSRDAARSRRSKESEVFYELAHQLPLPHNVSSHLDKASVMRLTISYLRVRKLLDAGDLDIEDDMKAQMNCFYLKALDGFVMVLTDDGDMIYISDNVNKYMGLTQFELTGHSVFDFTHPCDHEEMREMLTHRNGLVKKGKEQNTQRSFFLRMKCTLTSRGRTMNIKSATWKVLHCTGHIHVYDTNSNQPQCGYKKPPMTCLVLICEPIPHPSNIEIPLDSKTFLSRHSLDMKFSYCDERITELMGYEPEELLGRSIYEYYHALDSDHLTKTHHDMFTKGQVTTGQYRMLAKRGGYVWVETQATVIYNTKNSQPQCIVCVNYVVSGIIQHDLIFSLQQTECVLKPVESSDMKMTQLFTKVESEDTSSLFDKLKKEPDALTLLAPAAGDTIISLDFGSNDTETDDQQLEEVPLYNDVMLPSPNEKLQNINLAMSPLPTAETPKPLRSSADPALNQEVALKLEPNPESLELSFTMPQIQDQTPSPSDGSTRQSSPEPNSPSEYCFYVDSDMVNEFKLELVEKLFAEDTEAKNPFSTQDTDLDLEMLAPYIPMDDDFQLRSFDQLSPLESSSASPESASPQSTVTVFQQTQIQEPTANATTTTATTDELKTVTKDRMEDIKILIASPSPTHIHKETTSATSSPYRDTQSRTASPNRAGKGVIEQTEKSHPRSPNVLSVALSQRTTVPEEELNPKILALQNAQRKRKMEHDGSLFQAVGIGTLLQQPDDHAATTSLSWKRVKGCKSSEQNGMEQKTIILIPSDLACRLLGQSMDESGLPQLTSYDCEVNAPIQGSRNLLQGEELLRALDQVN
Chain of Cytochrome P450 3A7 (Homo sapiens) (P24462 whole entry, looked up): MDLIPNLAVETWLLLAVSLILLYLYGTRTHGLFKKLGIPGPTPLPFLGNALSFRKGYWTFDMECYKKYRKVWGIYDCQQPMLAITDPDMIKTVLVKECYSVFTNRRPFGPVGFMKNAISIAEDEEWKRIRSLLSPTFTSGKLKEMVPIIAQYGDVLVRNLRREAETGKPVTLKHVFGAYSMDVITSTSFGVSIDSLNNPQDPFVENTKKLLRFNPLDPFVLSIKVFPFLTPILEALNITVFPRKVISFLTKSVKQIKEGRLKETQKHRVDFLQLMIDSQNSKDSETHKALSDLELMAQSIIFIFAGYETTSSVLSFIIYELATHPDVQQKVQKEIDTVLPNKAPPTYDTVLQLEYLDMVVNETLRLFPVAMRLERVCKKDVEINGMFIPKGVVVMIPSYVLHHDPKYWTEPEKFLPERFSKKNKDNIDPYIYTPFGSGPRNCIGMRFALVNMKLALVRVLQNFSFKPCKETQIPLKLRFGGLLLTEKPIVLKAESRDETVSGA
Chain of Cytochrome P450 3A4 (Homo sapiens) (P08684 whole entry, looked up): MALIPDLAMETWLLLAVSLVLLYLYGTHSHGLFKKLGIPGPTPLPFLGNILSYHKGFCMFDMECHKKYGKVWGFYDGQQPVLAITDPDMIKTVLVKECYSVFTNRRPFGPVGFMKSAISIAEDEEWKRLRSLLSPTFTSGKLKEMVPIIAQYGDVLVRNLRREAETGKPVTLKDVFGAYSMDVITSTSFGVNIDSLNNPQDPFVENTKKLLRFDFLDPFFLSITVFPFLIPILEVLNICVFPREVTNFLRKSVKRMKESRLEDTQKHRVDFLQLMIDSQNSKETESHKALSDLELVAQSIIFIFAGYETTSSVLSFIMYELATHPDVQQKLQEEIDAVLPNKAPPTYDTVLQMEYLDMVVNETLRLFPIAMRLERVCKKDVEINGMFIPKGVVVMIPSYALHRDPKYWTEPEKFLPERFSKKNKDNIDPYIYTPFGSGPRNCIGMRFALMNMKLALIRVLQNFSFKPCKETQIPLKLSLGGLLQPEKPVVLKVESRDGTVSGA

CCCCCCCCOC(=O)c1cc(O)c(O)c(O)c1
not listed: [16]
inactive: all other assays above

CC1(C)NC(=O)N(c2ccc([N+](=O)[O-])c(C(F)(F)F)c2)C1=O
inactive: [3] | [4] | [6] | [13] | [14]
active: CYP2C9 (gene 1559) 83.6 µM | CYP2E1 (gene 1571) 63.2 µM | CYP4A11 (gene 1579) 69.3 µM | [2] 75.7 µM | [5] 93 µM | CYP3A5 (gene 1577) 32.3 µM | [7] 66.7 µM | [8] 67.4 µM | [16] 90.1 µM | [9] 78.4 µM | [10] 83.4 µM | [11] 77.4 µM | [12] 70.9 µM

O=c1[nH]sc2ccccc12
not listed: [1] | [4] | [16]
inactive: all other assays above

Clc1cc(Cl)c2c(c1)N=C1CCCCCN1C2
active: CYP2E1 (gene 1571) 32.1 µM | [6] 7.11 µM
not listed: [1] | [4] | [16]
inactive: all other assays above

Oc1ccccc1
not listed: [1] | [4] | [16]
inactive: all other assays above

CC1=CC(=O)/C(=C(/C)O)C(=O)O1
not listed: [1] | [4] | [16]
inactive: all other assays above

CC/C(=C(/CC)c1ccc(O)cc1)c1ccc(O)cc1
inactive: [3] | [5] | [6] | [8] | [9] | [12] | [13]
active: CYP2E1 (gene 1571) 82.1 µM | CYP4A11 (gene 1579) 83.4 µM | [2] 67.6 µM | [4] 77.4 µM | CYP3A5 (gene 1577) 50 µM | [7] 94.1 µM | [10] 78.7 µM | [11] 71.7 µM | [14] 75.8 µM | [15] 85.7 µM

O=C=NCCCCCCN=C=O
not listed: [1] | [4]
inactive: all other assays above

O=C1c2ccccc2C(=O)N1CCc1noc(-c2ccc(CN3CCCCCC3)s2)n1
not listed: [1] | [4]
inactive: all other assays above

O=C(OCCCCCCOC(=O)c1ccccc1)c1ccccc1
not listed: [1] | [4] | [16]
inactive: all other assays above

CCN(Cc1cccnc1)C(=O)c1cccc(Cl)c1[C@]1(C)C(=O)N(Cc2ccc(OC)cc2OC)c2ccc(Cl)cc21
active: CYP2C9 (gene 1559) 26.2 µM | CYP2E1 (gene 1571) 16.1 µM | CYP4A11 (gene 1579) 16.7 µM | [2] 11.5 µM | [3] 15.5 µM | [6] 24.1 µM | [7] 22.3 µM | [8] 14.4 µM | [16] 22.3 µM | [9] 25.8 µM | [10] 22.4 µM | [12] 20.1 µM | [14] 6.92 µM
inactive: [5] | CYP3A5 (gene 1577) | [11] | [13] | [15]

CN(C)c1ccc(C(=C2C=CC(=[N+](C)C)C=C2)c2ccc(N(C)C)cc2)cc1
active: CYP2C9 (gene 1559) 3.82 µM | CYP2E1 (gene 1571) 2.31 µM | CYP4A11 (gene 1579) 3.37 µM | [2] 1.38 µM | [3] 88.8 µM | [5] 32 µM | CYP3A5 (gene 1577) 24.6 µM | [7] 2.76 µM | [8] 3.65 µM | [16] 4.38 µM | [9] 4.31 µM | [10] 20.1 µM | [11] 11.7 µM | [12] 95.3 µM | [13] 7.35 µM | [14] 86.5 µM | [15] 44.3 µM
